# Measurements from paper PMC9838217, “Structure of SALL4 zinc finger domain reveals link between AT-rich DNA binding and Okihiro syndrome”.
# Numbering of substitutions follows the chain as printed.
# Key:
# Assay in all cases: HT-SELEX; high values mean tight binding
# Conditions in all cases: protein: recombinant; vector His6-GST; dsDNA, one strand shown
# SALL4 ZFC4 WT (HT-SELEX) = target: T1, SALL4 ZFC4 WT (HT-SELEX) (Mus musculus, UniProt Q8BX22 870-940)
# T1 sequence: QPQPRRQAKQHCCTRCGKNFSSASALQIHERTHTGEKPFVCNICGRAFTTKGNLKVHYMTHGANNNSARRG
# How it was run: (§1)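 Each canonical k-mer's binding signal is its read fraction expressed as fold change over the initial random library. Reads came from MiSeq sequencing, scanned for 6-mers, after up to 6 triplicate cycles in which purified recombinant mouse SALL4 zinc finger cluster 4 (residues 870–940, 1 µg) bound library DNA (1.5 µg first cycle, 200 ng later) in 100 µl of 10 mM Tris–HCl pH 7.5, 50 mM NaCl, poly(dI-dC), DTT for 10 min at room temperature. Complexes were then Ni2+ bead-captured, washed, PCR-amplified and reselected.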
# [1] = target: T2, SALL4 ZFC4 R900W (HT-SELEX) (Mus musculus, UniProt Q8BX22 870-940, R900W)
# T2 sequence: T1 sequence with R31W
# How it was run: as §1
# [2] = target: T3, SALL4 ZFC4 G921D (HT-SELEX) (Mus musculus, UniProt Q8BX22 870-940, G921D)
# T3 sequence: T1 sequence with G52D
# How it was run: as §1
Sequence,binding signal (SALL4 ZFC4 WT (HT-SELEX)),binding signal [1],binding signal [2]
ACTAGT,1.33 ± 0.0473 fold-change vs cycle 0,1.52 ± 0.0779 fold-change vs cycle 0,1.37 ± 0.106 fold-change vs cycle 0
CATTAC,1.43 ± 0.0799 fold-change vs cycle 0,1.52 ± 0.113 fold-change vs cycle 0,1.41 ± 0.113 fold-change vs cycle 0
AAACAC,1.06 ± 0.0292 fold-change vs cycle 0,1.16 ± 0.0244 fold-change vs cycle 0,1.189 ± 0.0109 fold-change vs cycle 0
CATTCA,1.32 ± 0.0575 fold-change vs cycle 0,1.48 ± 0.0487 fold-change vs cycle 0,1.41 ± 0.0654 fold-change vs cycle 0
AATGCT,1.15 ± 0.0126 fold-change vs cycle 0,1.19 ± 0.0201 fold-change vs cycle 0,1.225 ± 0.011 fold-change vs cycle 0
ACAATC,1.25 ± 0.051 fold-change vs cycle 0,1.38 ± 0.0687 fold-change vs cycle 0,1.36 ± 0.0869 fold-change vs cycle 0
GGTTAA,1.23 ± 0.0345 fold-change vs cycle 0,1.4 ± 0.0959 fold-change vs cycle 0,1.3 ± 0.0896 fold-change vs cycle 0
CCTCGA,0.415 ± 0.0275 fold-change vs cycle 0,0.51 ± 0.0259 fold-change vs cycle 0,0.594 ± 0.0635 fold-change vs cycle 0
AGGTCA,0.772 ± 0.0359 fold-change vs cycle 0,0.893 ± 0.023 fold-change vs cycle 0,0.972 ± 0.0353 fold-change vs cycle 0
AATAGT,1.96 ± 0.0795 fold-change vs cycle 0,1.94 ± 0.0794 fold-change vs cycle 0,1.77 ± 0.136 fold-change vs cycle 0
AATCGG,0.593 ± 0.0172 fold-change vs cycle 0,0.657 ± 0.021 fold-change vs cycle 0,0.763 ± 0.0166 fold-change vs cycle 0
CATTCG,0.667 ± 0.027 fold-change vs cycle 0,0.769 ± 0.0521 fold-change vs cycle 0,0.847 ± 0.0186 fold-change vs cycle 0
AAATAT,5.57 ± 0.542 fold-change vs cycle 0,2.36 ± 0.147 fold-change vs cycle 0,2.07 ± 0.227 fold-change vs cycle 0
CGAAGA,0.723 ± 0.0365 fold-change vs cycle 0,0.802 ± 0.0443 fold-change vs cycle 0,0.859 ± 0.0315 fold-change vs cycle 0
CAAGAC,0.74 ± 0.0108 fold-change vs cycle 0,0.856 ± 0.0182 fold-change vs cycle 0,0.905 ± 0.036 fold-change vs cycle 0
AATGAG,1.36 ± 0.0386 fold-change vs cycle 0,1.5 ± 0.047 fold-change vs cycle 0,1.41 ± 0.0472 fold-change vs cycle 0
ACCGAG,0.423 ± 0.0215 fold-change vs cycle 0,0.496 ± 0.0188 fold-change vs cycle 0,0.586 ± 0.0556 fold-change vs cycle 0
ACTCAC,0.877 ± 0.0278 fold-change vs cycle 0,0.97 ± 0.0118 fold-change vs cycle 0,1.02 ± 0.0114 fold-change vs cycle 0
CTAATC,1.38 ± 0.0603 fold-change vs cycle 0,1.55 ± 0.0541 fold-change vs cycle 0,1.43 ± 0.0842 fold-change vs cycle 0
ATGAAG,1.56 ± 0.0293 fold-change vs cycle 0,1.68 ± 0.108 fold-change vs cycle 0,1.51 ± 0.124 fold-change vs cycle 0
TATGAA,3.56 ± 0.299 fold-change vs cycle 0,2.1 ± 0.116 fold-change vs cycle 0,1.85 ± 0.171 fold-change vs cycle 0
AGCTCC,0.365 ± 0.00759 fold-change vs cycle 0,0.455 ± 0.0186 fold-change vs cycle 0,0.588 ± 0.0519 fold-change vs cycle 0
ATCGAG,0.776 ± 0.0249 fold-change vs cycle 0,0.873 ± 0.0248 fold-change vs cycle 0,0.967 ± 0.0375 fold-change vs cycle 0
CTTAAG,1.38 ± 0.0318 fold-change vs cycle 0,1.56 ± 0.0368 fold-change vs cycle 0,1.46 ± 0.11 fold-change vs cycle 0
TAATCA,2.37 ± 0.116 fold-change vs cycle 0,2.13 ± 0.0839 fold-change vs cycle 0,1.88 ± 0.168 fold-change vs cycle 0
CTGGTC,0.403 ± 0.00696 fold-change vs cycle 0,0.499 ± 0.0159 fold-change vs cycle 0,0.601 ± 0.0523 fold-change vs cycle 0
ACGTAC,0.714 ± 0.0363 fold-change vs cycle 0,0.825 ± 0.0331 fold-change vs cycle 0,0.862 ± 0.022 fold-change vs cycle 0
CGTTAC,0.817 ± 0.0239 fold-change vs cycle 0,0.932 ± 0.0341 fold-change vs cycle 0,0.941 ± 0.0136 fold-change vs cycle 0
TATTAA,5.02 ± 0.457 fold-change vs cycle 0,2.69 ± 0.232 fold-change vs cycle 0,2.25 ± 0.285 fold-change vs cycle 0
CAGAGA,0.765 ± 0.0216 fold-change vs cycle 0,0.92 ± 0.0161 fold-change vs cycle 0,0.951 ± 0.0212 fold-change vs cycle 0
